# Screens as filed in PubChem BioAssay.
# Many of the other results were omitted from the sample, so hits are more common in it than they were.
# VHR inh color – VHR1 (DUSP3) phosphatase inhibition; P51452; recombinant VHR phosphatase, colorimetric substrate read-out; inhibition, % at 20 µM; actives 0.7% (n = 50,000); AID 1992; in the data active = inhibition above about 60%
# Target sequence (P51452 whole entry, looked up): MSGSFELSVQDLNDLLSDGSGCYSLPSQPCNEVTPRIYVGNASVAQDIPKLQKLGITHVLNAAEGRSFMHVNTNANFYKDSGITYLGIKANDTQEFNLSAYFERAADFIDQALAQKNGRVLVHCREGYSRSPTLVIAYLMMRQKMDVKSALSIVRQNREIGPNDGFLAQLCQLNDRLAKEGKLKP
# Active calls of the source: *.
SMILES,VHR inh color
O=S(=O)(c1ccc(Cl)cc1)N1CCN(C/C=C/c2ccccc2)CC1,-8.6
CC(=O)C1=C(O)C(=O)N(CCN2CCNCC2)C1c1cccc([N+](=O)[O-])c1 (stereo not given),30.9
O=C(O)CC(Cc1ccc(Br)cc1)C(=O)O (stereo not given),-11.1
CCOC(=O)c1c(NC(=S)Nc2ccccc2)sc2c1CCCCC2,-7.2
COc1cc(/C=N/n2cnnc2)ccc1OCCOc1ccc(C(C)(C)C)cc1,-1.2
OCc1nc2ccccc2n1Cc1ccc2ccccc2c1,13.5
COc1ccc(NC(=O)c2cccc(C)c2)cc1Cl,5.4
CC(C)=C1C(=O)NN(c2cccc(Br)c2)C1=O,81.2*
CC(C)c1ccc(N2C(=O)NC(=O)/C(=C/c3ccc(Br)o3)C2=O)cc1,81.6*
NS(=O)(=O)c1ccc(N=C2c3ccccc3C(=O)C2c2ccccc2)cc1 (stereo not given),-19.9
CN1C(=O)/C(=C\c2ccc(-c3ccc(F)c(Cl)c3)o2)SC1=S,-1.9
CCCN1CCC(=NNC(=O)c2ccccc2O)CC1,-14.0
Cc1c(NC(=S)NC(=O)c2ccco2)cccc1-c1nc2ccccc2s1,-6.7
CC1=C(C(=O)OCc2ccccc2)C(c2ccccc2[N+](=O)[O-])CC(=O)N1 (stereo not given),96.8*
O=C(NN1C(=O)CSC1=S)c1ccccc1[N+](=O)[O-],-15.1
Oc1c(Cl)cc(Cl)cc1/C=N/Nc1nc(-c2ccc(Br)cc2)cs1,10.0
CCOc1ccccc1NC(=O)c1c(N)sc2c1CCCCC2,74.7*
Cc1nc2cc(-c3ccccc3)nn2c(C)c1C,117.3*
COc1ccccc1CN1CCN(Cc2ccccn2)CC1,20.0
COc1ccccc1-n1cnc2cc(NC(=O)c3ccc(C)cc3)ccc21,-14.7
CCOC(=O)N1CCN(C(=O)/C(=C/c2cccc([N+](=O)[O-])c2)NC(=O)c2ccccc2)CC1,0.1
O=C1NC(=S)N(c2ccc(Br)cc2)C(=O)/C1=C\c1ccc(-c2ccc([N+](=O)[O-])cc2)o1,14.2
O=C1NN(c2ccccc2)C(=O)/C1=C/c1ccc(-c2cccc([N+](=O)[O-])c2)o1,-0.9
CCOC(=O)c1ccc(N2C(=O)C=CC2=O)cc1,48.7
CCCCN(CCCC)C(=O)c1cccc([N+](=O)[O-])c1C,4.1
SMILES,VHR inh color
CC1=C(C(=O)OCCc2ccccc2)C(c2ccccc2OC(C)C)CC(=O)N1 (stereo not given),-4.9
CN1C(=O)/C(=C\c2ccc(Sc3ccc(Cl)cc3)o2)SC1=S,62.1*
Cc1cccc(-c2cc(C(=O)n3cccn3)c3ccccc3n2)c1,-6.8
c1ccc(Nc2nc(-c3ccccc3)[n+](-c3ccccc3)s2)cc1,96.7*
O=C1NC(=S)N(c2cccc(Cl)c2)C(=O)/C1=C\C=C\c1ccccc1[N+](=O)[O-],88.0*
CC(=O)Oc1c(Cl)c(Cl)c(OC(C)=O)c2ccccc12,-5.7
CCOC(=O)c1ccc(N=Cc2c(O)n(C)c(=O)[nH]c2=O)cc1,4.4
CCn1c(CCCO)nc2ccccc21,-5.1
COc1ccc(-n2c(=S)[nH]c3sc4c(c3c2=O)CCN(Cc2ccccc2)C4)cc1,2.8
CCc1cc2c(Nc3ccc(Br)cc3)ncnc2s1,-6.1
CC1=C(C(=O)OCCc2ccccc2)C(c2ccccc2Cl)CC(=O)N1 (stereo not given),-8.4
CCOc1ccccc1N1CCN(C(=O)c2cc(-c3cccc(C)c3)nc3ccccc23)CC1,1.9
O=C1CC(NC2CCCCC2)C(=O)N1c1ccc(Br)cc1 (stereo not given),-26.0
CCOc1cc(/C=C2\SC(N3CCCCCC3)=NC2=O)ccc1O,3.3
CCOC(=O)C1=C(C)N(c2ccc(OCC)cc2)C(=O)/C1=C\c1ccco1,-13.7
OC(c1ccccc1)c1ccc2c(c1)OCCCO2 (stereo not given),-15.2
CN(c1ccc(C(=O)Nc2ccccc2Br)cc1)S(=O)(=O)c1ccccc1,-4.9
COc1ccccc1OCCOc1cccc(/C=N/n2cnnc2)c1,-7.7
Clc1ccc(Nc2nc(N/N=C\c3cccnc3)nc(N3CCOCC3)n2)cc1,-2.4
CCC1=NN2C(=N)/C(=C/c3ccc(-c4ccc(C)c(Cl)c4)o3)C(=O)N=C2S1,4.8
COC(=O)c1ccc(CSc2nc3sc(C)c(C)c3c(=O)n2-c2ccccc2)cc1,-8.8
O=C1NC(=S)N(c2ccc(F)cc2)C(=O)/C1=C/c1ccc(Br)o1,94.5*
O=C(NN1C(=O)/C(=C/c2c(Cl)cccc2Cl)SC1=S)c1ccncc1,4.3
CC(=O)c1ccc(N2C(=O)C=CC2=O)cc1,84.0*
COc1cccc(C(=O)Oc2ccc3c(C)cc(=O)oc3c2)c1,-5.7
SMILES,VHR inh color
CCCC1=NN2C(=N)/C(=C/c3ccc(-c4ccc([N+](=O)[O-])cc4Br)o3)C(=O)N=C2S1,111.2*
CC1=C(C(=O)OCc2ccccc2)C(c2ccccc2OC(C)C)CC(=O)N1 (stereo not given),0.2
C=C(CC(Cc1ccccc1)C(=O)O)c1ccccc1 (stereo not given),96.8*
CCCOc1ccc(N2C(=O)CC(N3CCC(C(N)=O)CC3)C2=O)cc1 (stereo not given),-5.8
O=C1NC(=S)N(c2ccc(Cl)cc2)C(=O)/C1=C/C=C/c1ccccc1,51.9
CCN(CC)c1ccc(/C=C2\C(=O)NC(=O)N(Cc3ccccc3)C2=O)c(OC)c1,3.1
CC1=C(C(=O)OCCCc2ccccc2)C(c2c(F)cccc2Cl)CC(=O)N1 (stereo not given),8.0
Nc1ccc(Oc2ccc(N)cc2)cc1,10.0
O=C(Cc1ccc(Cl)cc1)N/N=C/Cc1ccccc1,-7.4
CCOc1ccc2c(c1)NC(C)(C)C1=C2C2(SC(C(=O)OC)=C(C(=O)OC)S2)C(C(=O)OC)=C(C(=O)OC)S1,-4.8
CN(C)c1ccc(/C=N/S(=O)(=O)CCc2ccccc2)cc1,-2.7
COC(=O)C1=NN(C(=O)c2cccc(OC)c2)C(C)(O)C1 (stereo not given),-36.2
O=C(Nc1ccccc1C(=O)O)c1cccc(S(=O)(=O)Nc2ccc(F)cc2)c1,-1.0
CC(C)c1ccccc1NC(=O)C(C)N1C(=O)c2ccccc2C1=O (stereo not given),-6.2
COc1ccc(NS(=O)(=O)c2ccc(C(C)C)cc2)cc1,-5.8
Cc1ccc(-n2cc(C=C3C(=O)NC(=O)NC3=O)cn2)cc1C,104.9*
CCOc1cc(/C=C2/C(=N)N3N=C(CC)SC3=NC2=O)ccc1OCc1ccc(F)cc1,4.7
O=c1nc(/C=C/c2ccc(Cl)cc2)cc(C(F)(F)F)[nH]1,-9.8
Cc1ccc(NS(=O)(=O)c2ccc3c(c2)C(=NO)c2cc(S(=O)(=O)Nc4ccc(C)cc4)ccc2-3)cc1,-12.6
CCOc1cc(/C=N/n2cnnc2)ccc1OS(=O)(=O)c1ccccc1,10.4
CCCN1C(=O)c2ccccc2NC1c1ccc2c(c1)OCO2 (stereo not given),-7.5
OCc1nc2ccccc2n1Cc1ccccc1F,115.7*
CCC1=NN2C(=N)/C(=C/c3ccc(OCc4ccc(Br)cc4)c(OC)c3)C(=O)N=C2S1,6.4
COc1ccc2nc(/N=C(/N)NC(=O)Cc3ccc(Cl)cc3)nc(C)c2c1,-18.1
Cc1cc(C)c2oc(-c3ccc(NC(=O)Cc4ccccc4)cc3O)nc2c1,80.5
N=C1S/C(=C\c2ccc(-c3ccc(F)cc3)o2)C(=O)N1c1ccc2c(c1)OCO2,-8.6
CCOC(=O)c1sc(N/N=C/c2ccccc2O)nc1C,-6.6
Cc1cc([N+](=O)[O-])ccc1-c1ccc(/C=C2/C(=O)NC(=S)N(c3ccc(Cl)cc3)C2=O)o1,45.6
